Hits are enriched below; roughly 4.3% of the tested compounds scored in any of these assays.
MITF act: MITF TRPM1 promoter activation in melanoma cells; SK-MEL-5 TRPM1-promoter luciferase, 24 h; % of positive control, neutral wells = 0; activation, % at 12.5 µM; 300,000 tested, 0.75% active; AID 588334;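 active means mean activation of at least 80% with every replicate also reaching 80%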
FGF22 binding: binders of recombinant human FGF22 by thermal shift | AID 651658 | SYPRO orange fluorescence; percent of sucrose octasulfate shift, DMSO zero | 340,000 tested, 1.5% active | activity (Tm shift, normalised), % at 9.99 µM;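 active means mean Tm shift, scaled 0 neutral to 100 positive control, at about 1.3% or above, every replicate too, limit read from the data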
AF4-AF9 inh: blocks AF4 peptide binding to human AF9. P42568. AlphaScreen, biotin-AF4 peptide binding to FLAG-AF9. inhibition, % at 10 µM. 350,000 tested, 0.47% active;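 active means every replicate reaching a set inhibition limit, whatever the replicate mean, cut at about 25% in these data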
Target sequence (P42568 whole entry, looked up): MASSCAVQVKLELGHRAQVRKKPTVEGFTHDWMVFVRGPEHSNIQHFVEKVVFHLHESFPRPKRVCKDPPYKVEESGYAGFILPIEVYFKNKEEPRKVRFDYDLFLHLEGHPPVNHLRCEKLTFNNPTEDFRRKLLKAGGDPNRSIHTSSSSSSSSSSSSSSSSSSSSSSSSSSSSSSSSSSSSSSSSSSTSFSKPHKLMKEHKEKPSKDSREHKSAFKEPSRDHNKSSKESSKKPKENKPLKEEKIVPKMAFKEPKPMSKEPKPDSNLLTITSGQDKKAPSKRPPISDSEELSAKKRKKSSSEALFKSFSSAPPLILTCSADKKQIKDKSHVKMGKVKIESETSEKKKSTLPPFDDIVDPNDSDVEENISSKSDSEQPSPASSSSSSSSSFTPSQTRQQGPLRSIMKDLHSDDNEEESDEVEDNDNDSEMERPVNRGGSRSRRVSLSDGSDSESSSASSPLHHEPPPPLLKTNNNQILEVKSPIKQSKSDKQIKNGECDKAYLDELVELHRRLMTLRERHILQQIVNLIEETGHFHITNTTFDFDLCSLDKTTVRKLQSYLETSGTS
SMARCA2 activ: increases SMARCA2 function in MMTV reporter cells. MG213 cells, MMTV-luciferase reporter, dexamethasone, overnight. activation, % at 9.1 µM. 370,000 tested, 1% active; in the data active means activation above about 7.8%
esBAF inh: blocks esBAF chromatin remodeling in mouse ES cells | Bmi1-luciferase knock-in reporter, 24 h; 100% = twice the neutral-well signal | 350,000 tested, 2% active | reporter increase, % at 12.5 µM; in the data active means activation above about 40%;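 further: a rise in the Bmi1 reporter signal indicates esBAF inhibition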
Wnt bcat act: Wnt/beta-catenin pathway activation; 300,000 tested, 1.2% active; Wnt/beta-catenin reporter cell assay, activator, plate reader; activation, % at 9.35 µM; AID 743398; in the data active means activation above about 30%, passing the limit was not always enough
Hits are given with their value.

Results for COCC(=O)Nc1ccc2c(c1)OC[C@H](C)N(C(=O)CC1CC1)C[C@H](C)[C@H](OC)CN(C)C2=O ?
FGF22 binding: inactive; AF4-AF9 inh: inactive; esBAF inh: inactive

How did Brc1cccc(-c2nc(-c3ccncc3)no2)c1 do in these assays?
MITF act: inactive; SMARCA2 activ: inactive; esBAF inh: 57.2; Wnt bcat act: inactive

What do the screens show for `Cc1nnc(C)c2c(C)n(-c3ccccc3)c(C)c12`?
MITF act: inactive; FGF22 binding: inactive; AF4-AF9 inh: inactive; SMARCA2 activ: inactive; esBAF inh: inactive; Wnt bcat act: inactive

How did CC1(c2ccccc2)NC(=O)N(CCOc2ccccc2)C1=O (stereo unspecified) do in these assays?
MITF act: inactive; SMARCA2 activ: inactive; esBAF inh: inactive

Results for COc1ccc(OCC(=O)Nc2cccc(-c3nc4ccccc4o3)c2)cc1 ?
SMARCA2 activ: inactive; esBAF inh: 51

Results for CO[C@H]1CN(C)C(=O)c2ccc(NC(=O)C3CC3)cc2OC[C@@H](C)N(C(=O)c2cnccn2)C[C@H]1C ?
FGF22 binding: inactive; AF4-AF9 inh: inactive; esBAF inh: inactive

What do the screens show for `Cc1cccc(N/N=C/c2ccc(O)c(O)c2O)c1`?
MITF act: inactive; FGF22 binding: inactive; SMARCA2 activ: inactive; Wnt bcat act: inactive

What do the screens show for `Cc1nn(C)c(Oc2cccc(C(F)(F)F)c2)c1C=O`?
MITF act: inactive; FGF22 binding: 43; AF4-AF9 inh: inactive; SMARCA2 activ: inactive; Wnt bcat act: inactive

Results for C[C@H]1CN([C@@H](C)CO)C(=O)Cc2cc(NC(=O)CCC(F)(F)F)ccc2O[C@@H]1CN(C)S(=O)(=O)c1ccc(Cl)cc1 ?
FGF22 binding: inactive; AF4-AF9 inh: inactive; esBAF inh: inactive

How did CCC(c1nc2ccccc2[nH]1)N(C(=O)Cc1cc(OC)cc(OC)c1)c1ccc(N2CCOCC2)cc1 (stereo unspecified) do in these assays?
FGF22 binding: inactive; AF4-AF9 inh: inactive; SMARCA2 activ: inactive; esBAF inh: inactive; Wnt bcat act: inactive

Results for CC(C)(C)c1ccc(C(=O)CS(=O)(=O)c2ccccc2)cc1 ?
MITF act: 108; SMARCA2 activ: inactive; esBAF inh: inactive

What do the screens show for `C[C@@H]1CN([C@@H](C)CO)C(=O)c2cc(NS(=O)(=O)c3ccc(Cl)cc3)ccc2O[C@@H]1CN(C)C(=O)Nc1ccccc1`?
FGF22 binding: inactive; AF4-AF9 inh: inactive; esBAF inh: inactive

Results for Cc1ccc(S(=O)(=O)N2CCN(C(=O)c3cc(S(=O)(=O)N4CCOCC4)c(Cl)cc3Cl)CC2)cc1 ?
MITF act: inactive; FGF22 binding: inactive; AF4-AF9 inh: inconclusive; SMARCA2 activ: inactive; esBAF inh: inactive; Wnt bcat act: inactive

What do the screens show for `CC(C)NC(=O)N(C)C[C@@H]1Oc2c(NC(=O)C3CCOCC3)cccc2C(=O)N([C@H](C)CO)C[C@H]1C`?
FGF22 binding: inactive; AF4-AF9 inh: inactive; esBAF inh: inactive

Results for COc1ccc(NC(=O)Nc2ccc3c(c2)C(=O)N([C@H](C)CO)C[C@H](C)[C@@H](CN(C)S(=O)(=O)c2cn(C)cn2)OCCCC[C@H](C)O3)cc1 ?
FGF22 binding: 1.4; esBAF inh: inactive

How did O=C(NNc1cccc(Cl)n1)c1ccc(Cl)cc1Cl do in these assays?
SMARCA2 activ: inactive; esBAF inh: 52.5

What do the screens show for `COc1ccc2c(c1OC)C(=O)N(c1ccc(F)cc1)C2`?
MITF act: inconclusive; FGF22 binding: inactive; AF4-AF9 inh: inactive; SMARCA2 activ: inactive; esBAF inh: inactive; Wnt bcat act: 38.4

Results for Cc1[nH]c2ccccc2c1C(=O)CSc1nnc(C2CC2)o1 ?
MITF act: inactive; FGF22 binding: inactive; AF4-AF9 inh: 26; SMARCA2 activ: inactive; esBAF inh: inactive; Wnt bcat act: inactive

How did CC(C)C(=O)Nc1ccc2c(c1)C(=O)N(C)[C@H]1CC[C@H](CC(=O)NCCc3ccccc3)O[C@H]1CO2 do in these assays?
FGF22 binding: inactive; esBAF inh: inactive

Results for COc1cccc(-c2nc3ccc(C(=O)NC(C)Cc4cccnc4)cc3o2)c1 (stereo unspecified) ?
MITF act: inactive; FGF22 binding: inactive; AF4-AF9 inh: inactive; SMARCA2 activ: inactive; esBAF inh: 54; Wnt bcat act: inactive

Results for NNc1nc2c(-c3ccc(F)cc3)nnn2c2ccccc12 ?
MITF act: inactive; FGF22 binding: inactive; AF4-AF9 inh: inactive; SMARCA2 activ: inactive; esBAF inh: inactive; Wnt bcat act: 39

How did Cc1cc(C)cc(OCc2nc(-c3cccnc3)no2)c1 do in these assays?
MITF act: inactive; FGF22 binding: inactive; AF4-AF9 inh: inactive; SMARCA2 activ: inactive; Wnt bcat act: inactive

What do the screens show for `C=CCSc1ncc(-c2ccccc2)cn1`?
MITF act: inactive; FGF22 binding: inactive; AF4-AF9 inh: inactive; SMARCA2 activ: inactive; esBAF inh: 50; Wnt bcat act: inconclusive

Results for C=CCN=C1NC(c2ccc(Cl)cc2)C(C(=O)OC)=C(C)N1Cc1ccccc1C(F)(F)F (stereo unspecified) ?
FGF22 binding: inactive; SMARCA2 activ: inactive; Wnt bcat act: inactive

What do the screens show for `C[C@@H]1CN([C@H](C)CO)C(=O)c2cccc(NC(=O)NC3CCCCC3)c2O[C@@H]1CN(C)C(=O)Nc1ccccc1`?
FGF22 binding: inactive; AF4-AF9 inh: inactive; esBAF inh: inactive

What do the screens show for `CCc1ccccc1-n1c(SCC(=O)N2CCCC2)nnc1-c1ccccn1`?
MITF act: inactive; SMARCA2 activ: inactive; esBAF inh: inactive; Wnt bcat act: 64.8

How did CCCNC(=O)[C@H]1[C@H](CO)[C@H]2Cn3c(ccc(/C=C/c4ccccc4)c3=O)[C@@H]1N2CCC do in these assays?
AF4-AF9 inh: inactive; esBAF inh: inactive

How did COc1ccc(-c2csc(Nc3ccc(C)cn3)n2)cc1 do in these assays?
MITF act: inactive; FGF22 binding: 61; AF4-AF9 inh: inactive; SMARCA2 activ: inactive; Wnt bcat act: inactive

Results for Fc1ccc2cnc(C3=CCCCC3)cc2c1 ?
MITF act: 103.4; FGF22 binding: inactive; AF4-AF9 inh: inactive; SMARCA2 activ: inactive; esBAF inh: inconclusive; Wnt bcat act: 33.3

What do the screens show for `Cc1ccc(C(=O)Nc2nnc(NC(=S)Nc3ccccc3)s2)cc1`?
MITF act: inactive; FGF22 binding: inactive; AF4-AF9 inh: inactive; SMARCA2 activ: inactive; esBAF inh: 56.4; Wnt bcat act: inactive

What do the screens show for `Cc1ccc(-c2cc(N)n(-c3ccccc3)n2)cc1`?
MITF act: 92.8; SMARCA2 activ: inactive

How did CCC(=O)N1CC2(CN(Cc3ccc(F)cc3)C2)c2c(n(C)c3cc(OC)ccc23)[C@H]1CO do in these assays?
FGF22 binding: inactive; AF4-AF9 inh: inactive

Bioassay records deposited in PubChem by several laboratories.
